Drawing on PubChem BioAssay (NCI), this text covers growth for eight compounds.

Among the test systems are DU-145 prostate; K-562 leukemia; MALME-3M melanoma; MDA-MB-231 breast; RXF 393 renal; SF-268 CNS; SF-295 CNS; SF-539 CNS; UACC-257 melanoma; M14 melanoma; HCT-15 colon; HT29 colon; SNB-19 CNS; U251 CNS; PC-3 prostate; SK-MEL-5 melanoma; UACC-62 melanoma; LOX IMVI melanoma; SK-MEL-28 melanoma.
Common to all, as to experiment: NCI-60 one-dose screen, 48 h (100 = growth as untreated, 0 = no growth, -100 = all killed)
Conditions in all cases: 10 µM unless noted

The panel holds about 83,000 compounds, 20% with a hit somewhere; the sample as a whole holds those more often.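 Negative percent growth values reflect cell death: -40 means 40% of the cells present at the start died, and -100 means all died.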 A number with no mark means an inactive call. Active and inactive are the calls of the source. Rule for the calls: active = growth percent below 10; inactive = the rest.

With `O=C(/C=C/c1cccc(Cl)c1Cl)Nc1ncc(Cc2ccccc2Cl)s1`, the growth is 53.3% in the experiment on DU-145 prostate; 13.4% in the experiment on K-562 leukemia; 62.1% in the experiment with MALME-3M melanoma; 75% in the experiment on MDA-MB-231 breast; 37.8% in the experiment with RXF 393 renal; 82.2% in the experiment with SF-268 CNS. Moreover, the growth in the experiment with SF-295 CNS was 21.4%; with SF-539 CNS, 11.5%; in the experiment on UACC-257 melanoma it was 78.1%; in the experiment with M14 melanoma, 12.5%; in the experiment on HCT-15 colon, 21.1%; with HT29 colon, 11.9%. Moreover, the growth with SNB-19 CNS is 47.2%; in the experiment with U251 CNS it was 50.9%; with PC-3 prostate, 56.5%; in the experiment on SK-MEL-5 melanoma, 45.8%; in the experiment on UACC-62 melanoma it was 42.7%; in the experiment with LOX IMVI melanoma, 44.7%. For the same compound, the growth in the experiment with SK-MEL-28 melanoma is 58.6%.

`COc1ccc2c(c1)CCc1[nH]nc(-c3cc(OC)c(OC)c(OC)c3)c1-2`: the growth in the experiment with DU-145 prostate was 7.06% (active); in the experiment on K-562 leukemia, 7.23% (active); in the experiment with MALME-3M melanoma it was 69.8%; in the experiment with MDA-MB-231 breast, 19.2%; in the experiment on RXF 393 renal, 22.6%; in the experiment on SF-268 CNS, 17.8%. Further, the growth in the experiment with SF-295 CNS is 1.46% (active); in the experiment with SF-539 CNS, 0.378% (active); in the experiment on UACC-257 melanoma, 38.2%; in the experiment on M14 melanoma, 4.46% (active); in the experiment with HCT-15 colon, 10.3%; with HT29 colon it was 0.652% (active). Besides, the growth in the experiment with SNB-19 CNS was 28.7%; in the experiment with U251 CNS it was 5.42% (active); in the experiment on PC-3 prostate, 12.6%; in the experiment on SK-MEL-5 melanoma it was -54.2% (active); with UACC-62 melanoma, 28.8%; in the experiment on LOX IMVI melanoma it was 5.34% (active). Further, the growth in the experiment on SK-MEL-28 melanoma was 58%.

As for `Cc1c(Cl)cccc1C(=O)Nc1nc2c(s1)CN(C(=O)c1ccc(C(F)(F)F)cc1)CC2`, the growth was 15.7% with DU-145 prostate; 10.3% in the experiment on K-562 leukemia; 44.6% with MALME-3M melanoma; 34.4% in the experiment with MDA-MB-231 breast; 21.9% in the experiment with RXF 393 renal; 38.4% in the experiment on SF-268 CNS. Besides, the growth is 25.1% in the experiment on SF-295 CNS; -24.5% (active) with SF-539 CNS; 63.7% in the experiment on UACC-257 melanoma; 10.2% in the experiment with M14 melanoma; 15% with HCT-15 colon; 1.63% (active) in the experiment on HT29 colon. The growth in the experiment with SNB-19 CNS was 34.6%; in the experiment with U251 CNS, 17.7%; in the experiment on PC-3 prostate, 7.45% (active); with SK-MEL-5 melanoma, 8.01% (active); in the experiment on UACC-62 melanoma, 37.6%; with LOX IMVI melanoma it was 20.2%. For the same compound, the growth in the experiment on SK-MEL-28 melanoma was 59.1%.

Regarding `CC1(C)[C@@H](O[C@@H]2OC[C@@H](O[C@@H]3O[C@H](CO)[C@@H](O)[C@H](O)[C@H]3O[C@@H]3OC[C@@H](O)[C@H](O)[C@H]3O)[C@H](O)[C@H]2O[C@@H]2O[C@H](CO)[C@@H](O)[C@H](O)[C@H]2O)CC[C@]2(C)[C@H]3CC[C@]45OC[C@@]6(CC[C@](C)(C=O)C[C@H]64)[C@H](O)C[C@@]5(C)[C@]3(C)CC[C@@H]12`, the growth in the experiment on DU-145 prostate was -82.1% (active); with K-562 leukemia, -18% (active); in the experiment on MALME-3M melanoma it was -79.8% (active); in the experiment with MDA-MB-231 breast, -59.5% (active); in the experiment with RXF 393 renal it was -77.2% (active); in the experiment with SF-268 CNS it was -55.1% (active). Moreover, the growth is -89% (active) with SF-295 CNS; -22.6% (active) in the experiment on SF-539 CNS; -87.1% (active) in the experiment with UACC-257 melanoma; -85% (active) with M14 melanoma; -46.4% (active) in the experiment on HCT-15 colon; -85.3% (active) with HT29 colon. The growth with PC-3 prostate was -85.1% (active); in the experiment on SK-MEL-5 melanoma, -27.7% (active); in the experiment on UACC-62 melanoma it was -71.8% (active); with LOX IMVI melanoma it was -73.2% (active); in the experiment with SK-MEL-28 melanoma, -76.4% (active).

For the compound `O=C(NC1CC(F)C1)c1cc2cccnc2n1-c1ccc(Cl)c(Cl)c1` (stereo not given), the growth in the experiment on DU-145 prostate was 106%; in the experiment with K-562 leukemia, 96.3%; in the experiment with MALME-3M melanoma, 113%; in the experiment on MDA-MB-231 breast it was 96.5%; with RXF 393 renal it was 102%; in the experiment on SF-268 CNS, 91.6%. Further, the growth is 95.1% with SF-295 CNS; 98% in the experiment on SF-539 CNS; 96.9% in the experiment on UACC-257 melanoma; 111% in the experiment with M14 melanoma; 96.6% in the experiment with HCT-15 colon; 101% in the experiment with HT29 colon. The growth was 95.2% with SNB-19 CNS; 93.9% with U251 CNS; 89.8% in the experiment on PC-3 prostate; 98.9% in the experiment on SK-MEL-5 melanoma; 83.7% in the experiment on UACC-62 melanoma; 89.6% in the experiment on LOX IMVI melanoma. Further, the growth in the experiment on SK-MEL-28 melanoma is 117%.

On to `O=C(O)c1cn(C2CC2)c2cc(N3CCN(C(=O)Nc4nc(-c5ccc(Br)cc5)cs4)CC3)c(F)cc2c1=O`, for which the growth with DU-145 prostate is 17%; in the experiment with K-562 leukemia, 18%; in the experiment with MALME-3M melanoma, 29.3%; in the experiment on MDA-MB-231 breast it was 28.9%; in the experiment on RXF 393 renal, 25.2%; with SF-268 CNS it was 24.2%. The growth in the experiment with SF-295 CNS was 19.5%; in the experiment on SF-539 CNS it was 23.6%; in the experiment on UACC-257 melanoma, 3.57% (active); in the experiment with M14 melanoma, 23.7%; in the experiment with HCT-15 colon it was 14.3%; in the experiment with HT29 colon it was 9.27% (active). The growth is 19.7% in the experiment on SNB-19 CNS; 12.7% in the experiment on U251 CNS; 19.2% in the experiment on PC-3 prostate; -41% (active) in the experiment with SK-MEL-5 melanoma; -1.55% (active) with UACC-62 melanoma; -9.03% (active) in the experiment with LOX IMVI melanoma. For the same compound, in the experiment with SK-MEL-28 melanoma, the growth is 42.2%.

With `C[n+]1ccc(CCc2c[nH]c3ccccc23)cc1`, the growth in the experiment with DU-145 prostate is 111%; with K-562 leukemia, 102%; in the experiment with MALME-3M melanoma, 76.1%; with MDA-MB-231 breast it was 92.7%; in the experiment on RXF 393 renal it was 118%; in the experiment with SF-268 CNS, 94.4%. Further, the growth was 94.5% with SF-295 CNS; 95.7% in the experiment with SF-539 CNS; 104% in the experiment on UACC-257 melanoma; 95.1% with M14 melanoma; 99.7% in the experiment on HCT-15 colon; 88.8% in the experiment on HT29 colon. The growth in the experiment with SNB-19 CNS is 102%; in the experiment on U251 CNS it was 95.2%; in the experiment on PC-3 prostate, 84%; in the experiment on SK-MEL-5 melanoma it was 104%; in the experiment with UACC-62 melanoma, 101%; in the experiment on LOX IMVI melanoma, 94.6%. The growth with SK-MEL-28 melanoma was 100%.

`Cc1ccc(S(=O)(=O)N2CCC(=O)c3ccccc32)cc1`: the growth in the experiment with DU-145 prostate is 62%; with K-562 leukemia, 40.2%; with MALME-3M melanoma, 84.9%; in the experiment with MDA-MB-231 breast, 72.9%; in the experiment on RXF 393 renal, 61%; in the experiment on SF-268 CNS, 80.2%. Further, the growth with SF-295 CNS is 86.6%; in the experiment on SF-539 CNS, 55.1%; with UACC-257 melanoma, 77.8%; in the experiment with M14 melanoma, 62%; with HCT-15 colon it was 42.9%; in the experiment with HT29 colon, 68.4%. For the same compound, the growth in the experiment on SNB-19 CNS is 69.4%; with U251 CNS, 49.4%; with PC-3 prostate it was 74.8%; with SK-MEL-5 melanoma, 63.3%; in the experiment with UACC-62 melanoma, 67.7%; with LOX IMVI melanoma it was 76.4%. The growth in the experiment on SK-MEL-28 melanoma was 80.3%.
